In PubChem BioAssay AID1159580 (chemical genetic matrix, 2015):
Out of some 5,500 compounds screened, about 2,000 (36%) were called active. Another 18% or so got no clear call; they are omitted. Rule as the data show it: active = normalized growth mostly below about 0.91 (no sharp cut-off); inconclusive = no clear call, values can overlap the other calls; inactive = mostly above about 0.92. Some of the results follow.

Experiment: chemical genetic growth profiling, strain panel (AID 1159580);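 also: tested at 20 µM; growth read once vehicle control cultures reached saturation at 30 °C; 1 = growth at the plate median or of vehicle wells; lower values mean less growth of the strain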
Conditions: S. cerevisiae deletion strains, growth OD
[1] = locus YAL040C, strain CLN3, stronger effect = lower value
[2] = locus YCL061C, strain MRC1 (second series), stronger effect = lower value
[3] = locus YDR363W, strain ESC2, stronger effect = lower value
[4] = locus YER002W, strain NOP16, stronger effect = lower value
[5] = locus YGR078C, strain PAC10, stronger effect = lower value
[6] = locus YMR307W, strain GAS1, stronger effect = lower value
[7] = locus YNL175C, strain NOP13, stronger effect = lower value
[8] = locus YNL197C, strain WHI3, stronger effect = lower value
[9] = locus YNL224C, strain SQS1, stronger effect = lower value
[10] = locus YOR083W, strain WHI5 (second series), stronger effect = lower value
[11] = locus YPL241C, strain CIN2, stronger effect = lower value

Measured: normalized growth

CC(C(O)c1ccc(O)cc1)N1CCC(Cc2ccccc2)CC1 (centres undefined)
inactive: locus YAL013W, strain DEP1, stronger effect = lower value 0.932 | [1] 1.03 | [2] 0.959 | [3] 0.94 | [4] 1.01 | [5] 1.01 | [6] 0.994 | [7] 0.935 | [8] 1.03 | [9] 1.03 | [10] 1.04
active: locus YDR150W, strain NUM1, stronger effect = lower value 0.872 | locus YGR229C, strain SMI1, stronger effect = lower value 0.785 | locus YPL055C, strain LGE1, stronger effect = lower value 0.75 | [11] 0.944

C[C@@H](CN1CCC(Cc2ccccc2)CC1)[C@@H](O)c1ccc(O)cc1
inactive: [1] 1.07 | [2] 0.996 | [3] 1.01 | [4] 1.01 | [5] 0.996 | locus YMR263W, strain SAP30, stronger effect = lower value 1 | [6] 1.05 | locus YNL128W, strain TEP1, stronger effect = lower value 1.03 | [7] 0.993 | [8] 0.999 | [9] 1.02 | locus YNL322C, strain KRE1, stronger effect = lower value 0.979 | [10] 1 | [11] 0.99
